# Source: PubChem BioAssay (NCI)
# Several values for one entry are separate records, joined by “and”; a condition that tells them apart may be missing. Equal entries are not always repeated. This is part of a sample that, as a whole, favours compounds with a hit. Of some 83,000 tested, about 20% had one in any assay.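 Each cell line was grown in a 96-well plate and treated with one concentration of compound for 48 hours. Values below 10 were considered active.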 Activity calls are given as the source filed them.
# Tested on: NCI-H226 lung
# Experiment: NCI-60 one-dose screen, 48 h (100 = growth as untreated, 0 = no growth, -100 = all killed)
# Settings: 0.01 µM
# Experimental: Growth inhibition of the NCI-H226 human Non-Small Cell Lung tumor cell line is measured as a screen for anti-cancer activity. Cells are grown in 96 well plates and exposed to the test compound for 48 hours. Compounds are tested at a single concentration, which is 10^-5 M for most compounds. The reported endpoint is percent growth (GI% or GIPRCNT), where numbers from 0 - 100% represent growth inhibition, and numbers from -100% - 0 represent cell death. For example, a value of 40 represents 60% growth inhibition. A value of 0 means no net growth occurred over the course of the experiment. A value of -40 indicates 40% of cells at the beginning of the experiment died by the end of the experiment. A value of -100 means all cells are dead at the end of the experiment.
# NCI-60 Human Tumor Cell Lines Screen was performed using the standard one-dose NCI protocol, which is described in more detail at https://dtp.cancer.gov/discovery_development/nci-60/default.htm.
# Compounds with GIPRCNT values below 10 were considered active. Activity score was based on GIPRCNT using the following formula: […]
# Score is 0 for GIPRCNT values of 100 or above, 50 for GIPRCNT values of 0, and 100 for GIPRCNT values of -100.
row,Structure (SMILES),growth
1,CC(=O)O[C@H]1C(=O)[C@@]2(C)[C@H]([C@H](OC(=O)c3ccccc3)[C@]3(O)C[C@H](OC(=O)[C@H](O)[C@@H](NC(=O)c4ccccc4)c4ccccc4)C(C)=C1C3(C)C)[C@]1(OC(C)=O)CO[C@@H]1C[C@@H]2O,67.6% (inactive)

# Same assay, conditions: 2.5 µM
row,Structure (SMILES),growth
1,CC(=O)O[C@H]1C(=O)[C@@]2(C)[C@H]([C@H](OC(=O)c3ccccc3)[C@]3(O)C[C@H](OC(=O)[C@H](O)[C@@H](NC(=O)c4ccccc4)c4ccccc4)C(C)=C1C3(C)C)[C@]1(OC(C)=O)CO[C@@H]1C[C@@H]2O,27.4% (inactive)

# Same assay, conditions: 5 µM
row,Structure (SMILES),growth
1,CC(=O)O[C@H]1C(=O)[C@@]2(C)[C@H]([C@H](OC(=O)c3ccccc3)[C@]3(O)C[C@H](OC(=O)[C@H](O)[C@@H](NC(=O)c4ccccc4)c4ccccc4)C(C)=C1C3(C)C)[C@]1(OC(C)=O)CO[C@@H]1C[C@@H]2O,32.1% (inactive)

# Same assay, conditions: 10 µM
row,Structure (SMILES),growth
1,S=P(N1CC1)(N1CC1)N1CC1,102% (inactive) and 80.4% (inactive)
2,Cn1c2nc3ccccc3c-2nc2ccccc21,104% (inactive)
3,NCc1c(O)ccc2ccccc12,96.2% (inactive)
4,O=C1c2ccccc2CCC1(Br)Br,27.1% (inactive)
5,CN(C)CCNc1cccc2sc3ccc(O)cc3c(=O)c12,74% (inactive)
6,CCC(=O)Oc1ccc(/C=N/NC(N)=S)nc1,79.1% (inactive)
7,N#C/C(=C/N1C(=O)/C(=C/c2ccc([N+](=O)[O-])cc2)SC1=S)c1nc2ccccc2s1,63.8% (inactive)
8,COc1cccc(C(c2cc3c(cc2O)OCO3)N2CCOCC2)c1OC (stereo not given),99.6% (inactive)
9,Cc1cc(Cl)ccc1NC(=O)/C(Cl)=C1/Sc2ccccc2NC1=O,90.3% (inactive)
10,COc1ccc(C(C#N)=C2C=CC(=NO)C=C2)cc1,-14.3% (active)
11,O=C(NC(=S)Nc1ccccn1)c1ccccc1,91.1% (inactive)
12,CC(=O)O[C@H]1C(=O)[C@@]2(C)[C@H]([C@H](OC(=O)c3ccccc3)[C@]3(O)C[C@H](OC(=O)[C@H](O)[C@@H](NC(=O)c4ccccc4)c4ccccc4)C(C)=C1C3(C)C)[C@]1(OC(C)=O)CO[C@@H]1C[C@@H]2O,77.4% (inactive) and 31% (inactive)
13,O=S(=O)(c1cc(Cl)ccc1O)c1cc(Cl)ccc1O,78.1% (inactive)
14,Cc1cc(O)c2c(c1O)C(=O)C13C(=C2O)C(=O)C2C(O)C1C1C(O)C3C(=O)C3=C(O)c4c(O)cc(C)c(O)c4C(=O)C321 (stereo not given),-2.71% (active)
15,O=C1C=CC(=O)N1c1ccc(N2C(=O)C=CC2=O)cc1,84.8% (inactive)
16,COc1ccc2c(c1)[nH]c1c(/C=C/c3ccccc3)nccc12,73% (inactive)
17,COc1cc(N)ccc1Nc1c2ccccc2nc2ccccc12,73.3% (inactive)
18,O=C(CNS(=O)(=O)Cc1ccccc1)NNc1ccccc1,72.9% (inactive)

row,Structure (SMILES),growth
1,CC1CCC2(C(=O)O)CCC3(C)C(=CCC4C5(C)CC(O)C(O)C(C)(CO)C5C(O)CC43C)C2C1C (stereo not given),115% (inactive)
2,O=C1C(Cl)=C(Cl)C(Cl)(Cl)C(Cl)C1(Cl)Cl (stereo not given),105% (inactive)
3,S=C1SCN(CCc2ccccc2)CN1CCc1ccccc1,99.4% (inactive)
4,O=[N+]([O-])c1cc(S(=O)(=O)Nc2ccccc2)ccc1Cl,99% (inactive)
5,O=c1[nH]cc(/C=N\Nc2ccccc2)c(=O)[nH]1,87.7% (inactive)
6,CCC(C)(c1ccc(O)c(C)c1)c1ccc(O)c(C)c1,101% (inactive)
7,Cc1c(-c2ccccc2)[nH]c2ccccc12,95.3% (inactive)
8,CN(C)c1ccc(/C=C/c2ccnc3ccccc23)cc1N,53% (inactive)
9,O=Nc1ccc(Nc2ccccc2)cc1,92.8% (inactive)
10,Cn1ncc2cc3c(Nc4ccc(Cl)cc4)cccc3nc21,94.4% (inactive)
11,O=C1c2cccc3cc([N+](=O)[O-])cc(c23)C(=O)N1CCN1CCCC1,-62.2% (active)
12,CN(CC(=O)O)c1ccc(/C=C/c2ccnc3ccccc23)cc1,60.8% (inactive)
13,CC[C@@]1(OC(=O)CN(C)C)C(=O)OCc2c1cc1n(c2=O)Cc2cc3c(N)cccc3nc2-1,-13.4% (active)
14,Cc1cc(N=C2C=CC(=[N+](C)C)C=C2)c(N)cc1N,97.9% (inactive)
15,CCOC(=O)[C@]1(Br)CC[C@@]1(Br)C(=O)OCC,91.8% (inactive)
16,COc1ccc(N)c2c1C(=O)c1ccccc1C2=O,93.5% (inactive)
17,COc1ccc2oc(-c3ccc(Cl)cc3)c(N3CCN(C)CC3)c2c1,91% (inactive)
18,Nc1nc(N)c2cc(Sc3ccc4ccccc4c3)ccc2n1,57.7% (inactive)

# Same assay, conditions: 100 µM
row,Structure (SMILES),growth
1,S=P(N1CC1)(N1CC1)N1CC1,62.4% (inactive)
